Records with an inconclusive call do not appear. Calls of active or inactive are those of the source. Unless noted, calls follow the shape of the full dose curve.
Key:
[1] = Nuclear factor erythroid 2-related factor 2/antioxidant responsive element (Nrf2/ARE) small molecule agonists: luciferase reporter gene qHTS assay in human keratinocytes (AID 1919969); also: nearly all actives have a fitted effect of over 35% in size; also: potency is read from the fitted curve at half-maximal effect
[2] = target: Gonadotropin-releasing hormone receptor (Homo sapiens) (UniProt P30968); assay: Human gonadotropin-releasing hormone receptor (GnRHR) small molecule agonists, calcium flux assay in GnRHR-HEK293 cells (AID 1920063); also: nearly all actives have a fitted effect of over 35% in size
Gonadotropin-releasing hormone receptor (Homo sapiens), sequence (P30968 whole entry, looked up): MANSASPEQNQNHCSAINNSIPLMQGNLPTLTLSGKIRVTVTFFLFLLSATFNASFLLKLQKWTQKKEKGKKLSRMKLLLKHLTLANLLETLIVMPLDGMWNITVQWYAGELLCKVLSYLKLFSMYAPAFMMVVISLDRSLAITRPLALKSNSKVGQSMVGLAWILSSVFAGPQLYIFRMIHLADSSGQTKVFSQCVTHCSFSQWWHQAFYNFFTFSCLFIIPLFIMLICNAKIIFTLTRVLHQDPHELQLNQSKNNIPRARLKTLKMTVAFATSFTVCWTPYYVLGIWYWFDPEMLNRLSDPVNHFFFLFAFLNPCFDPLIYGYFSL
Summary of the method: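 We seeded human GnRHR-expressing HEK293 cells for 18 hours, loaded them with calcium dye for an hour at 37 C, added test compounds, and recorded fluorescence intensity kinetically for three minutes.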

[3] = target: KiSS-1 receptor (Homo sapiens) (UniProt Q969F8); assay: Human kisspeptin (KISS1R) small molecule agonists, calcium flux assay in KISS1R-HEK293 cells (AID 1920064; active = well fitted activation curve with a large enough effect in the repeat runs)
KiSS-1 receptor (Homo sapiens), sequence (Q969F8 whole entry, looked up): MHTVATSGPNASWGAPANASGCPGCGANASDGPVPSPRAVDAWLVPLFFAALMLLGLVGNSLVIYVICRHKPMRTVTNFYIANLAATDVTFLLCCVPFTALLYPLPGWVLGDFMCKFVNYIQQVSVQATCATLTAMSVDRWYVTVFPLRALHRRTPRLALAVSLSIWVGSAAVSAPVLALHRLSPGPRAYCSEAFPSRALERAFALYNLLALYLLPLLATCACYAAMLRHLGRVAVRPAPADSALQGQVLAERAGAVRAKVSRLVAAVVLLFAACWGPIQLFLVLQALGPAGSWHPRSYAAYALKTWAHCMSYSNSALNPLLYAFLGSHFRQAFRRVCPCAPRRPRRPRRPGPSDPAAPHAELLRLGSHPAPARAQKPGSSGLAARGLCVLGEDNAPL
Summary of the method: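 Kinetic calcium assay, 1 s sampling over 3 min at Ex/Em 480/540, in HEK293 cells engineered with human KISS1R; compounds delivered in DMSO after 1 h dye loading.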

[4] = G protein-coupled receptor (GPCR) small molecule agonists, calcium flux assay: HEK293 wild type cell line counter screen (AID 1920065)
Summary of the method: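 Calcium-sensitive dye, loaded 1 h at 37 C into cells cultured 18 h, reports compound-evoked calcium release as fluorescence (Ex/Em 480/540), measured over 3 min. Agonist mode; 15-point titrations, triplicate.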

[5] = p53 small molecule agonists, cell-based qHTS assay with rat liver microsomes (AID 1963578)
Summary of the method: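 p53RE-bla cells were exposed to compounds together with rat liver microsomes (0.5 mg/mL final) and NADPH (0.5 mg/mL final) for 16 h at 37 C, then read by LiveBLAzer beta-lactamase fluorescence after 2 h at room temperature.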

[6] = p53 small molecule agonists, cell-based qHTS assay with human liver microsomes: qHTS cell viability counter screen (AID 1963579); also: nearly all actives have a fitted effect of over 45% in size; also: potency is read from the fitted curve at half-maximal effect
Summary of the method: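 p53RE-bla cells (4,000/well) were pre-incubated 5 h at 37 C, then given compounds in DMSO plus human liver microsomes (0.5 mg/mL final) and NADPH (0.5 mg/mL final) for 16 h at 37 C. Viability was read by CellTiter-Glo luminescence.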

[7] = p53 small molecule agonists, cell-based qHTS assay with rat liver microsomes: qHTS cell viability counter screen (AID 1963580); also: nearly all actives have a fitted effect of over 45% in size
Summary of the method: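 In HCT-116 cells carrying a p53 response element-bla reporter, compounds were metabolically activated in situ by rat liver microsomes with NADPH over 16 h. Cell ATP content then served as the cytotoxicity measure.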

[8] = p53 small molecule agonists, cell-based qHTS assay (AID 1963582; active = well fitted activation curve with a large enough effect in the signal ratio in the repeat runs, not every such curve was filed as active; the % refers to the signal ratio)
Summary of the method: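 In this cell-based concentration-response screen, a p53 response element drives beta-lactamase; cells received DMSO-borne compounds after 5 h culture and were incubated a further 16 h before FRET substrate development.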

[9] = target: 5-hydroxytryptamine receptor 2A (Homo sapiens) (UniProt P28223); assay: 5-hydroxytryptamine receptor 2A (HTR2A) small molecule antagonists, cell-based qHTS assay (AID 1963586); also: nearly all actives have a fitted effect of over 45% in size; also: potency is read from the fitted curve at half-maximal effect
5-hydroxytryptamine receptor 2A (Homo sapiens), sequence (P28223 whole entry, looked up): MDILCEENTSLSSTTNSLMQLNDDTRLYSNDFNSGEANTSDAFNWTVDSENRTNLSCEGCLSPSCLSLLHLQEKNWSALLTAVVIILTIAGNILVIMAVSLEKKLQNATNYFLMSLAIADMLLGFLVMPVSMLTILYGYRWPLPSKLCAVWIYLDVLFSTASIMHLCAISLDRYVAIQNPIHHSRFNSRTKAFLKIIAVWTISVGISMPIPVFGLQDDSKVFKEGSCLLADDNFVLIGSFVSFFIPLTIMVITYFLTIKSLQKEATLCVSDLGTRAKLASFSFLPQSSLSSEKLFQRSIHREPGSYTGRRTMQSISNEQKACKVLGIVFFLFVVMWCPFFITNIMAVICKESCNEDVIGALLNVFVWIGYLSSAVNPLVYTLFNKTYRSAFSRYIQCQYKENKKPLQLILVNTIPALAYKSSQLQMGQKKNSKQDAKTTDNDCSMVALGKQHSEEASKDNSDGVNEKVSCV
Summary of the method: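 Antagonist-mode intracellular calcium assay: DOI (4 nM) added after 5 min compound pre-incubation at room temperature to dye-loaded HTR2A-CHO cells. Fluorescence followed for 3 min, sampled every second.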

[10] = target: 5-hydroxytryptamine receptor 2A (Homo sapiens) (UniProt P28223); assay: 5-hydroxytryptamine receptor 2A (HTR2A) small molecule agonists, cell-based qHTS assay (AID 1963587); also: nearly all actives have a fitted effect of over 30% in size
Summary of the method: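 HTR2A-CHO cells, plated 18 h at 37 C/5% CO2, dye-loaded 1 h at 37 C; compounds in DMSO added by pin tool (agonist mode). Intracellular calcium flux read as kinetic fluorescence on FDSS over 2 min at 1 s intervals.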

[11] = target: Muscarinic acetylcholine receptor M1 (Homo sapiens) (UniProt P11229); assay: Cholinergic receptor muscarinic 1 (CHRM1) small molecule antagonists, cell-based qHTS assay (AID 1963588); also: nearly all actives have a fitted effect of over 40% in size; also: potency is read from the fitted curve at half-maximal effect
Muscarinic acetylcholine receptor M1 (Homo sapiens), sequence (P11229 whole entry, looked up): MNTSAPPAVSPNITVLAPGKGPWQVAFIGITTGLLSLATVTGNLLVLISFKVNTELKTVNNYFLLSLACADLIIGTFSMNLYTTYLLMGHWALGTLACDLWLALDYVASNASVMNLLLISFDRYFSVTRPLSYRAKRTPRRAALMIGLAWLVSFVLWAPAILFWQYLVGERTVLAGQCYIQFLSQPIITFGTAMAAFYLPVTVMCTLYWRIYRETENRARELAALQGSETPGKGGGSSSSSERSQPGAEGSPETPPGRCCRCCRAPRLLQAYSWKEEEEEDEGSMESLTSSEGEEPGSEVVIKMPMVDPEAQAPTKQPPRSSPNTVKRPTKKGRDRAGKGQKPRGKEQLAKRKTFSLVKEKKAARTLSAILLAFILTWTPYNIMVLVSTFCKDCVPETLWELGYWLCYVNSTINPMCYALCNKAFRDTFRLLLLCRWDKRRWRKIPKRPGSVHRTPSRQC
Summary of the method: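 CHRM1-CHO calcium-flux assay, antagonist mode. Cells were seeded 18 h, dye-loaded 1 h at 37 C and given compound for 5 min at RT, then acetylcholine was added at 50nM. FDSS fluorescence was read 3 min; 15 concentrations, three runs.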

[12] = target: Muscarinic acetylcholine receptor M1 (Homo sapiens) (UniProt P11229); assay: Cholinergic receptor muscarinic 1 (CHRM1) small molecule agonists, cell-based qHTS assay (AID 1963589); also: nearly all actives have a fitted effect of over 35% in size
Summary of the method: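 Measures agonist-induced intracellular calcium rise. Stable human CHRM1 CHO line, 1 h dye load at 37 C, compounds from DMSO, kinetic fluorescence read.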

[13] = target: Beta-2 adrenergic receptor (Homo sapiens) (UniProt P07550); assay: Adrenergic beta2 receptor (ADRB2) small molecule antagonists, cell-based qHTS assay (AID 1963592); also: series mostly up to about 92 µM; nearly all actives have a fitted effect of over 50% in size
Beta-2 adrenergic receptor (Homo sapiens), sequence (P07550 whole entry, looked up): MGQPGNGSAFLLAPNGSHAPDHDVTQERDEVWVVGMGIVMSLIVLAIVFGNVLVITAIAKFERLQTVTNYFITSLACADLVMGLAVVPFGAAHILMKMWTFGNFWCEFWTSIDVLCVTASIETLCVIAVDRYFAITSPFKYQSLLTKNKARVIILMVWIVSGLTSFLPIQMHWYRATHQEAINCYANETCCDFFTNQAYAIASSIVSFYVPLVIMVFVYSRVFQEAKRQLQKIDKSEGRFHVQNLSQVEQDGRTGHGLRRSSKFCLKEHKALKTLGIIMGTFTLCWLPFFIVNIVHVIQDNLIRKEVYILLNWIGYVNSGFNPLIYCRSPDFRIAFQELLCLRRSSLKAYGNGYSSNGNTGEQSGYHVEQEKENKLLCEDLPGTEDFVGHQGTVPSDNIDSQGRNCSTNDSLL
Summary of the method: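 Cells (CHO, stable ADRB2 overexpression) incubated 18-20hr at 37C; compounds added from DMSO; agonist mix (1nM isoproterenol, 100uM IBMX, 25uM Ro-20-1724) added; 0.5hr RT; d2-cAMP and anti-cAMP-cryptate added; 1hr RT; 665/615 nm read.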

[14] = target: D(2) dopamine receptor (Homo sapiens) (UniProt P14416); assay: Dopamine D2 receptor (DRD2) small molecule antagonists, cell-based qHTS assay (AID 1963595; active = well fitted inhibition curve with a large enough effect in the signal ratio in the repeat runs, with a control signal flat; the % refers to the signal ratio; also: potency is read from the fitted curve at half-maximal effect)
D(2) dopamine receptor (Homo sapiens), sequence (P14416 whole entry, looked up): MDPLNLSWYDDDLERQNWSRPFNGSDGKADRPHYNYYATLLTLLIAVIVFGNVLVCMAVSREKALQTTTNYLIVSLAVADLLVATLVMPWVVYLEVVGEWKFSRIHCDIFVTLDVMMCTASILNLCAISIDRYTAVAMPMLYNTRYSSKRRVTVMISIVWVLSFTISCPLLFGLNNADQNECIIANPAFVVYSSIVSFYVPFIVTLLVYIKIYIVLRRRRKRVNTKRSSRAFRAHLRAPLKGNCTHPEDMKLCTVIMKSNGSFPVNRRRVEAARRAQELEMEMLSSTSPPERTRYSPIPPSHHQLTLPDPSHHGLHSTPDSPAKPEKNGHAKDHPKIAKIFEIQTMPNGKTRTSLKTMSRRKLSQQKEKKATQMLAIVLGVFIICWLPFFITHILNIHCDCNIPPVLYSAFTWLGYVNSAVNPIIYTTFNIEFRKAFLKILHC
Summary of the method: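 HTRF cAMP read-out at 665 and 620 nm emission (340 nm excitation). Antagonist mode: compounds were tested against 12 nM quinpirole in DRD2-HEK293 cells, with 200 nM NKH477 raising cAMP and 0.1 mM Ro20-1724 blocking its breakdown.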

[15] = p53 small molecule agonists, cell-based qHTS assay: qHTS cell viability counter screen (AID 1963581); also: nearly all actives have a fitted effect of over 45% in size
Summary of the method: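 Following 5 h attachment, HCT-116 p53RE-bla cells took up compound for 16 h at 37 C; the reporter was read with B/G FRET substrate (2 h RT), and viability then via CellTiter-Glo ATP luminescence.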

[16] = cAMP Responsive Elements (CRE) small molecule antagonists, cell-based qHTS assay (AID 1963591; active = well fitted inhibition curve with a large enough effect in the signal ratio in the repeat runs, not every such curve was filed as active; the % refers to the signal ratio)
Summary of the method: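 HEK293T cells carrying a CRE-driven beta-lactamase reporter receive compound and NKH477 (0.25 uM final) for 3 h. Fluorescence from LiveBLAzer B/G FRET substrate is read after 2 h at room temperature.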

[17] = target: Beta-2 adrenergic receptor (Homo sapiens) (UniProt P07550); assay: Adrenergic beta2 receptor (ADRB2) small molecule agonists, cell-based qHTS assay (AID 1963593);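 also: CHO cells stably overexpressing human ADRB2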
Summary of the method: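 CHO cells stably over-expressing ADRB2 were plated overnight at 37C, then dosed with compounds plus a stimulation mix containing 100uM IBMX and 25uM Ro-20-1724 for 0.5hr at room temperature. cAMP was measured by HTRF competition, 1hr.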

[18] = target: D(2) dopamine receptor (Homo sapiens) (UniProt P14416); assay: Dopamine D2 receptor (DRD2) small molecule agonists, cell-based qHTS assay (AID 1963594); also: nearly all actives have a fitted effect of over 35% in size
Summary of the method: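 HEK293 cells stably expressing DRD2 were cultured 24 h at 37 C, then given Ro20-1724 (0.1 mM final) and compounds for 10 min at room temperature. NKH477 (200nM) was then added for 30 min. cAMP was read by HTRF.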

[19] = p53 small molecule agonists, cell-based qHTS assay with human liver microsomes (AID 1963577)
Summary of the method: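 p53RE-bla reporter cells were pre-incubated 5 h at 37 C, then treated with compounds plus human liver microsomes (0.5 mg/mL final) and NADPH (0.5 mg/mL final) for 16 h at 37 C. Beta-lactamase activity was read by LiveBLAzer fluorescence after 2 h at room temperature.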

[20] = cAMP Responsive Elements (CRE) small molecule agonists, cell-based qHTS assay (AID 1963590)
Summary of the method: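 A CRE-responsive beta-lactamase reporter in HEK 293T cells was used. Treatment ran 3 h at 37 C; detection used LiveBLAzer B/G FRET substrate for 2 h at room temperature.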

Measured: Potency

CCCCCCC(C)OC(=O)COc1nc(F)c(Cl)c(N)c1Cl (centres undefined)
not listed: [15] | [16] | [17] | [18] | [19] | [20]
inactive: all other assays above

CC1(C)C(=O)NC(=O)N1CO
not listed: [19] | [20]
inactive: all other assays above

Oc1ccc(CCNCCCCCCNCCc2ccccc2)cc1O
active: [14] 8.41 µM
not listed: [9] | [17] | [19] | [20]
inactive: all other assays above

Nc1cccc2c(N)cccc12
active: [1] 13.7 µM
inactive: [2] | [3] | [4] | [19] | [7] | [10] | [11] | [12] | [20]

Nc1ccc([N+](=O)[O-])c(N)c1
not listed: [17] | [19]
inactive: all other assays above

Nc1ccc(O)c(N)c1
not listed: [13] | [14] | [17] | [19]
inactive: all other assays above

CN(C)CCCN1c2ccccc2Sc2ccc(C(F)(F)F)cc21
not listed: [8] | [9] | [10] | [14] | [17] | [19] | [20]
inactive: all other assays above

O=C1c2ccccc2C(=O)c2c1ccc(O)c2O
not listed: [12] | [14] | [16] | [17] | [19] | [20]
inactive: all other assays above

C=CC(=O)OCC1CC2CC1C1CCC(COC(=O)C=C)C21 (centres undefined)
active: [1] 24.3 µM | [6] 40.8 µM
not listed: [8] | [11] | [15] | [16] | [18] | [19] | [20]
inactive: all other assays above

CC(C)n1nc(-c2cc3cc(O)ccc3[nH]2)c2c(N)ncnc21
not listed: [7] | [16] | [17] | [19] | [20]
inactive: all other assays above

CC(=O)c1ccc2c(c1)N(CCCN1CCC(CCO)CC1)c1ccccc1S2
active: [9] 0.326 µM | [14] 0.0168 µM
not listed: [5] | [7] | [11] | [13] | [17] | [20]
inactive: all other assays above

CCCCCCCC/C=C\CCCCCCCC(=O)N(CCO)CCO
not listed: [8] | [19]
inactive: all other assays above

OC(CCN1CCCCC1)(c1ccccc1)C1CC2C=CC1C2 (centres undefined)
active: [11] 0.0013 µM
not listed: [7] | [16] | [19] | [20]
inactive: all other assays above

Sc1nc2ccccc2s1
active: [1] 68.6 µM
not listed: [11] | [19]
inactive: all other assays above

O=C(O)CN1C(=O)c2cccc3cccc(c23)C1=O
not listed: [14] | [15] | [17] | [19]
inactive: all other assays above

Reference: PubChem BioAssay (Tox21)
